Measured values from PubChem BioAssay.
Calls of active or inactive are those of the source.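 The calls were made as follows, unless noted: active = NADPH fluorescence slope more negative than the mean of all samples by about 3 SD, 99.7% confidence; inactive = the rest.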

Experiments:
[1] = inhibitors of TNFa-induced NFkB p65 translocation, primary screen, imaging, HUVEC, MLSMR starter and 10KST1 sets (AID 438;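 active = inhibition above 20% together with a positive visual image hit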;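 also: compound added about 3h40 before a 20 min TNFalpha stimulation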;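 as to inhibition: signal is the nuclear over cytoplasmic p65 intensity ratio per well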); conditions: HUVEC TNFa-induced p65 nuclear translocation; cell count: measured here: nuclei count (cytotoxicity indicator), at 2.08 µM; inhibition: at 2 µM, stronger effect = higher value, 0% TNFa-plus-vehicle, 100% no-TNFa wells
[2] = reduction of polyQ htt aggregates in cells – imaging, exon1htt(103Q)mCFP cells, high-content imaging, primary screen (AID 483;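 active = visual image review flags a hit and inhibition of aggregation exceeds 20%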;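 also: compound exposure lasted 3 days before fixation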;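 as to nuclei count: percent of the per-plate median nuclei count of sample wells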); conditions: exon1htt(103Q)mCFP cell line, aggregate imaging, at 2 µM; inhibition of aggregation: stronger effect = higher value; nuclei count: measured here: cell count, toxicity
[3] = endothelial E-selectin expression blockers – imaging, HUVEC, immunofluorescence, MLSMR starter and 10KST1 sets, primary screen (AID 487;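 active = visually confirmed hit in the image check and inhibition above 20%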;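 as to inhibition: signal is fraction of cell area covered by stained E-selectin grains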;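 as to nuclei count: 100% = median nuclei count of all wells on the same plate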); conditions: HUVEC TNFalpha-induced E-selectin immunofluorescence imaging, at 2 µM; inhibition: stronger effect = higher value; nuclei count: measured here: cell number, toxicity
[4] = biological target: Voltage-gated potassium channel subunit beta-2 (Rattus norvegicus) (UniProt P62483); assay: inhibitors of rat Kvbeta2 reductase activity – biochemical, NADPH fluorescence, primary screen (AID 622;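 active = fluorescence slope higher than the sample average by over 3 SD, cut at about -0.22 in these data, passing the limit was not always enough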;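 also: slope of raw intensity against log time taken from 70 to 1610 s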); conditions: recombinant KvBeta, 4-cyanobenzaldehyde reduction, at 10 µM, stronger effect = higher value
[5] = biological target: Voltage-gated potassium channel subunit beta-2 (Rattus norvegicus) (UniProt P62483); assay: enhancers of rat Kvbeta2 NADPH turnover – biochemical, NADPH fluorescence, primary screen (AID 623); conditions: Recombinant KvBeta, NADPH fluorescence decrease slope, 10 min; at 10 µM; stronger effect = lower value;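 also: fluorescence intensity change per second fitted from 20 to 320 s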
[6] = biological target: Alpha-2C adrenergic receptor (Homo sapiens) (UniProt P18825); assay: compounds altering alpha2C-coupled GIRK flux – cell-based, HEK293 alpha2C/GIRK1/2, thallium flux, primary screen (AID 624;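 active = fluorescence slope after compound addition differing from the mean of all screened samples at 99.7% confidence, in either direction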;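 also: slope of fluorescence ratio to pre-addition baseline per second over 15 to 24 s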); conditions: thallium flux BTC fluorescence, at 10 µM, actives lie on both sides
[7] = blockers of RIG-like receptor reporter activation – cell-based, Sendai virus stimulus, luciferase, 10K MLSCN set, TLR/RLR signaling modifier project, primary screen (AID 602276;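 active = inhibition at or above 50% at 10 µM; inactive = inhibition below 50%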;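 also: firefly luciferase from ISG56 promoter only with Renilla not read in this screen; 0% = Sendai virus plus DMSO and 100% = medium plus DMSO without virus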); conditions: HEK293 RL24 IRF3 luciferase reporter, at 10 µM, stronger effect = higher value
[8] = TLR3 IRF3 reporter activation blockers – cell-based, poly I:C stimulus, luciferase, 10K MLSCN set, primary screen (AID 602277;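 active = inhibition of the reporter signal at or above 50%; inactive = inhibition below 50%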); conditions: HEK293-TLR3 RL24 IRF3 luciferase reporter, at 10 µM, stronger effect = higher value

Chain of Alpha-2C adrenergic receptor (Homo sapiens) (P18825 whole entry, looked up): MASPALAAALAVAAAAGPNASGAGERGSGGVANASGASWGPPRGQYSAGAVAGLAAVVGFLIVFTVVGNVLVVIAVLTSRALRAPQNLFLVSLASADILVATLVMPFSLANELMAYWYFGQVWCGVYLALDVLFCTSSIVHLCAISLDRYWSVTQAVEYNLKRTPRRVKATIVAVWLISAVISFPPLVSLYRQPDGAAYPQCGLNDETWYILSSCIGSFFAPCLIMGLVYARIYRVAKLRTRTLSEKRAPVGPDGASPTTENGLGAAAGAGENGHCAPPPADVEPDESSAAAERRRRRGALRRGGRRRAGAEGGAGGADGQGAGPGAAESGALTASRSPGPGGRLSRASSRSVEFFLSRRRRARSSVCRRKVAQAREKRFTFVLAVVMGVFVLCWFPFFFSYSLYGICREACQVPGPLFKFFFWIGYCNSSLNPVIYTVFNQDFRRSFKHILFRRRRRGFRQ
Chain of Voltage-gated potassium channel subunit beta-2 (Rattus norvegicus) (P62483 whole entry, looked up): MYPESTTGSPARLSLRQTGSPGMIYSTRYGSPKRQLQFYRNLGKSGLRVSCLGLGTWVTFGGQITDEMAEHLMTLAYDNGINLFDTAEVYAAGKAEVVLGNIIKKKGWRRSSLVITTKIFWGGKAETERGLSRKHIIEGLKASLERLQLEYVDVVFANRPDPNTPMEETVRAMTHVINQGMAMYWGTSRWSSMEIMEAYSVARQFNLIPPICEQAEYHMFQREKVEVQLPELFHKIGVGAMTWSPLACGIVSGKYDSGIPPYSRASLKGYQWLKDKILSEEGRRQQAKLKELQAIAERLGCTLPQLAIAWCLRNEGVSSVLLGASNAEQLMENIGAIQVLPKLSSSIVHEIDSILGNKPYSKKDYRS

| SMILES | cell count [1] | inhibition [1] | inhibition of aggregation [2] | nuclei count [2] | inhibition [3] | nuclei count [3] | fluorescence slope [4] | NADPH fluorescence slope [5] | slope [6] | inhibition [7] | inhibition [8] |
| --- | --- | --- | --- | --- | --- | --- | --- | --- | --- | --- | --- |
| Cc1cc(C(=O)N2CCN(c3ncccn3)CC2)cs1 | 401 | -0.7% (inactive) | 4.3% (inactive) | 99% | 0.9% (inactive) | 110% | -0.591 (inactive) | -2.2e-05 (inactive) | 0.00264 (inactive) | 13.1% (inactive) | -6.87% (inactive) |
| CC(C)CCN1CC(C(=O)NCc2ccccc2)CC1=O (centres undefined) | 538 | 2.2% (inactive) | 2.7% (inactive) | 121% | -57.7% (inactive) | 108% | -0.288 (inactive) | -1.6e-05 (inactive) | 0.00611 (inactive) | 30.7% (inactive) | 14.3% (inactive) |
| Cc1csc2ncc(C(=O)Nc3ccccc3Cl)c(=O)n12 | 677 | 5.8% (inactive) | -20% (inactive) | 95.1% | -12.3% (inactive) | 116% | -0.486 (inactive) | 5.1e-06 (inactive) | 0.00716 (inactive) | -29% (inactive) | -83.1% (inactive) |
| C#CCNc1c(C)c(C)nc2ncnn12 | 306 | -9.4% (inactive) | 32.2% (inactive) | 86.1% | -44.2% (inactive) | 89.3% | -0.592 (inactive) | -3.6e-05 (inactive) | 0.00371 (inactive) | 14.5% (inactive) | 9.86% (inactive) |
| COc1ccc(C)cc1NC(=O)CSc1nnnn1Cc1ccccc1 | 709 | -1.6% (inactive) | -27.3% (inactive) | 107% | 8.3% (inactive) | 124% | -0.528 (inactive) | -1.1e-05 (inactive) | 0.00685 (inactive) | -7.12% (inactive) | 13.4% (inactive) |
| O=C(C1CCCN(S(=O)(=O)c2cccnc2)C1)N1CCN(c2ccccn2)CC1 (centres undefined) | 671 | -0.3% (inactive) | -27.9% (inactive) | 108% | -1.7% (inactive) | 108% | -0.581 (inactive) | -1.6e-05 (inactive) | 0.00648 (inactive) | 5.38% (inactive) | 14% (inactive) |
| CC(C)COC(=O)C1C2C=CC3(CN(C(C)c4ccc(Br)cc4)C(=O)C13)O2 (centres undefined) | 477 | -10.8% (inactive) | 28.1% (inactive) | 78.4% | -32.2% (inactive) | 86.6% | -0.532 (inactive) | -3.6e-05 (inactive) | 0.00795 (inactive) | 11.4% (inactive) | 28.5% (inactive) |
| Cc1nc(CCNS(=O)(=O)c2cccs2)cs1 | 371 | -4.4% (inactive) | 6.9% (inactive) | 108% | -20.4% (inactive) | 102% | -0.566 (inactive) | 2.6e-05 (inactive) | 0.00608 (inactive) | -9.77% (inactive) | -22.4% (inactive) |
| COCCN1Cc2cccc(C(=O)Nc3cccnc3)c2C1=O | 649 | -26.5% (inactive) | -6.7% (inactive) | 100% | -39.6% (inactive) | 100% | -0.503 (inactive) | -0.000182 (inactive) | 0.00506 (inactive) | 6.71% (inactive) | 5.54% (inactive) |
| CCN1CCN(C(=O)C2CC(c3ccc(F)cc3)=NO2)CC1 (centres undefined) | 538 | 1.5% (inactive) | 3% (inactive) | 102% | 1.4% (inactive) | 108% | -0.621 (inactive) | -4e-05 (inactive) | 0.00735 (inactive) | -8.44% (inactive) | 20.7% (inactive) |
| O=C(CSc1nc2c(c(=O)n1-c1ccc(F)cc1)SCC2)NCC1CCCO1 (centres undefined) | 256 | 9.8% (inactive) | 16.7% (inactive) | 94.5% | -8.7% (inactive) | 78.2% | -0.462 (inactive) | -5.5e-05 (inactive) | 0.00463 (inactive) | 17.7% (inactive) | 19.7% (inactive) |
| COc1cc(C2c3c(oc4ccccc4c3=O)C(=O)N2c2ccc(C)cn2)ccc1O (centres undefined) | 464 | 2.1% (inactive) | 8.8% (inactive) | 107% | -49% (inactive) | 122% | -0.598 (inactive) | -4.5e-05 (inactive) | 0.00645 (inactive) | -5.41% (inactive) | 7.4% (inactive) |
| O=C(Nc1ccc(Br)c2cccnc12)c1ccc(Cn2cc(Cl)cn2)o1 | 357 | 9.8% (inactive) | 10.4% (inactive) | 94.8% | -76.7% (inactive) | 99.5% | -0.519 (inactive) | -3.6e-05 (inactive) | 0.00614 (inactive) | -9.8% (inactive) | -11% (inactive) |
| CCOc1ccc(-c2nnc(N)s2)cc1 | 432 | -3.8% (inactive) | 29.9% (inactive) | 61.4% | -8.1% (inactive) | 90.5% | -0.493 (inactive) | -0.000137 (inactive) | 0.00563 (inactive) | -27% (inactive) | -78.8% (inactive) |
